PubChem BioAssay (NCATS)
Records with an inconclusive call do not appear. A call without a number means that no potency is given here. Calls of active or inactive are those of the source. Calls come from the whole dose curve; as a rule, active = well fitted curve in the direction sought with a large enough effect; inconclusive = small, poorly fitted or top-dose-only effect, or another doubt; inactive = no such curve, though single readings can be large; an effect the other way counts as inactive or inconclusive.

What was measured:
[1] = qHTS assay for measurement of the activity of small molecule inhibitors on Zika virus induced Caspase-3 activity in human iPSC derived neural progenitor cells (hNPCs) (AID 1224857); conditions: hNPCs ZIKV-induced caspase-3/7, Caspase-Glo luminescence, 6 h; series mostly up to 45.7 µM; note: nearly all actives have a fitted effect of over 65% in size
How it was run: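 Cells were plated at 350 per well and grown 16 to 20 hours. Compound pretreatment lasted one hour, after which ZIKV (2 FFU/cell) was added for 6 hours. Percent inhibition was normalized between uninfected and infected controls.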

[2] = qHTS assay for measurement of the activity of small molecule inhibitors on Zika virus induced Caspase-3 activity in human astrocytoma cells (AID 1224859); conditions: SNB-19 ZIKV-induced caspase-3/7, luminescence, 6 h; series mostly up to 45.7 µM
How it was run: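 Percent inhibition of virus-induced caspase-3/7 signal is calculated against uninfected and ZIKV-infected control cells. Cells are SNB-19, infected at 2 FFU/cell for 6 h after 1 h compound exposure.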

[3] = qHTS assay to identify small molecule inhibitors of chordoma cells - UCH-1 (AID 1259355); conditions: UCH-1 chordoma viability, CellTiter-Glo, 48 h, combination; series mostly up to 46.1 µM; note: nearly all actives have a fitted effect of over 55% in size
How it was run: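 800 cells/well, overnight attach; compounds pinned at 15 concs, then auranofin/camptothecin/doxorubicin/rubitecan/topotecan combo added; 48hr 37 C, 5% CO2; CellTiter-Glo, 30min RT, luminescence.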

[4] = qHTS assay to identify small molecule inhibitors of chordoma cells - UCH-2 (AID 1259356); conditions: UCH-2 chordoma viability, CellTiter-Glo ATP luminescence, 48 h; series mostly up to 46.1 µM

Row | SMILES | Potency [1] | Potency [2] | Potency [3] | Potency [4]
1 | CCC(=O)O[C@@H]1C=C2CCC3C(CCC4(C)C3CC[C@@H]4OC(=O)CC)C2CC1 (some centres undefined) | inactive | inactive |  | 
2 | CC(C)(C)NC[C@H](O)c1ccc(O)cc1Cl | inactive | inactive |  | 
3 | CNCCc1ccc(O)c(O)c1 | inactive | inactive |  | 
4 | CCOCCOC(C)=O | inactive | inactive |  | 
5 | CO/C=C(/C(=O)OC)c1ccccc1Oc1cc(Oc2ccccc2C#N)ncn1 | inactive | inactive |  | 
6 | Cc1nccc2c1[nH]c1ccccc12 | inactive | inactive |  | 
7 | C#CCOC(=O)C1=CCCN(C)C1 | inactive | inactive |  | 
8 | Nc1ccc([N+](=O)[O-])cc1 | inactive | inactive |  | 
9 | CC[C@@H]1C(=O)OC[C@@H]1Cc1cncn1C | inactive |  |  | 
10 | Nc1ccc(Sc2ccc(N)cc2)cc1 | inactive | inactive |  | 
11 | NCc1cc(=O)[nH]o1 | inactive | inactive |  | 
12 | COc1ccc(C(c2ccc(OC)cc2)C(Cl)(Cl)Cl)cc1 | inactive | inactive |  | 
13 | CC(C)(C)C(O)C(Oc1ccc(Cl)cc1)n1cncn1 (centres undefined) | inactive | inactive |  | 
14 | O=S(=O)(O)C(F)(F)C(F)(F)C(F)(F)C(F)(F)C(F)(F)C(F)(F)C(F)(F)C(F)(F)F | inactive | inactive |  | 
15 | Oc1ccc2c3c1O[C@H]1[C@@H](O)C=C[C@H]4[C@@H](C2)NCC[C@@]341 | inactive | inactive |  | 
16 | C=CCN1CC[C@]23CCCCC2[C@H]1Cc1ccc(O)cc13 (some centres undefined) | inactive | inactive |  | 
17 | OCCCBr | inactive | inactive |  | 
18 | Cn1cnc(CCN)c1 | inactive | inactive |  | 
19 | O=C1C(I)=CC(=C(c2cc(I)c(O)c(I)c2)c2ccccc2C(=O)O)C=C1I | inactive | inactive | inactive | inactive
20 | C=CC(=O)NCNC(=O)C=C | inactive | inactive |  | 
21 | O=[N+]([O-])c1c(Cl)c(Cl)cc(Cl)c1Cl | inactive | inactive |  | 
22 | CCO/N=C(\CC)C1=C(O)CC(c2c(C)cc(C)cc2C)CC1=O (centres undefined) | inactive | inactive |  | 
23 | CCC1(CCC(C)C)C(=O)NC(=O)NC1=O | inactive | inactive |  | 
24 | c1ccc2sc(C3(N4CCCCC4)CCCCC3)cc2c1 | inactive | inactive |  | 
